Source: PubChem BioAssay
Sampled rows, rich in hits. Any-hit rate of the full collection: about 5.4%.
SKKanGAS inh – SKKanGAS growth inhibition. S. pyogenes SKKanGAS, kanamycin growth, BacTiter-Glo, 6 h. inhibition, % at 7.5 µM. hit rate 1.3% among 300,000;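 active means mean replicate score, as percent of positive control median, at least 50; inconclusive means mean below 50 but one replicate at or above 50; inactive means mean and every replicate below 50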;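 further: strain carries kanamycin resistance gene driven by streptokinase promoter and grows in 40 µg/ml kanamycin; loss of luminescence reflects streptokinase promoter inhibition or plain growth inhibition; 0% = median of DMSO wells and 100% = positive control at its reference dose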
CSC inhib – cancer stem cell inhibition. cancer stem cell-like cells viability, luminescence. inhibition, % at 7.5 µM. hit rate 1.1% among 300,000. AID 2717; in the data active means inhibition above about 75%; inconclusive means no clear call, values can overlap the other calls; tested in HMLE shEcad cells
Mdm2-MdmX inh – inhibitors of human Mdm2/MdmX interaction. O15151+Q00987. SaOS-2 split-luciferase Mdm2/MdmX complementation, luminescence. inhibition, % at 8 µM. hit rate 3% among 330,000;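 active means inhibition of at least 50% at 8 µM in the primary screen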
Target sequence (O15151 whole entry, looked up): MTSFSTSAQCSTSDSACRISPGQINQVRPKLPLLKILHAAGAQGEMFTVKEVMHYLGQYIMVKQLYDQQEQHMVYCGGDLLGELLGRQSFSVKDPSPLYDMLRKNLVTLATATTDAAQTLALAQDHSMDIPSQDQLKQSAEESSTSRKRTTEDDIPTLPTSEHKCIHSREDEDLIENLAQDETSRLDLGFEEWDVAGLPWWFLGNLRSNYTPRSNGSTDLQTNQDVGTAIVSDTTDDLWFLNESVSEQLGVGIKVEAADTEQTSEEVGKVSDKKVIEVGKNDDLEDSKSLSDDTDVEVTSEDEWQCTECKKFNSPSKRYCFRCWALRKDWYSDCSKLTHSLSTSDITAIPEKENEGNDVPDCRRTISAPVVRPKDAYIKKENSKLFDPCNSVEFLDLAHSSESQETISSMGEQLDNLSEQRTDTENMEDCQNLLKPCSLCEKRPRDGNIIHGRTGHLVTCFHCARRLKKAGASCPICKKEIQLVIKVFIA
Target sequence (Q00987 whole entry, looked up): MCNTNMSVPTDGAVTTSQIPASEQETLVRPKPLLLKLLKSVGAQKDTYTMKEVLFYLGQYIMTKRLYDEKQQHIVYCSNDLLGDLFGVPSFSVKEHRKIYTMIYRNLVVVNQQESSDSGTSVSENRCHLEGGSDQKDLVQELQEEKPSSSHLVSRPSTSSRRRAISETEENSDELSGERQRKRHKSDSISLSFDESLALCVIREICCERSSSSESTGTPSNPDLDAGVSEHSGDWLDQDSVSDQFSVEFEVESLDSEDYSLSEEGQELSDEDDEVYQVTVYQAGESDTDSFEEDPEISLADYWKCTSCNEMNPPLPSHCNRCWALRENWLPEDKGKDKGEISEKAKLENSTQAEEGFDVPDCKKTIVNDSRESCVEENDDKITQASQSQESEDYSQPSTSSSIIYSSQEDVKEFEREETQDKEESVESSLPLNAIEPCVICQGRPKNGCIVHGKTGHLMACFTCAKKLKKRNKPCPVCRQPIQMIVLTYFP
MPTP block – inhibitors of mitochondrial permeability transition pore | hit rate 1.4% among 360,000 | inhibition, % at 10 µM | isolated mouse mitochondria, Ca2+ swelling absorbance, 30 min;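 active means inhibition of 50% or more, scaled per plate between neutral and stimulator controls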;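 further: 0% = DMSO wells given calcium and 100% = 1 mM EGTA wells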
Beta apoptosis – blocks beta cell apoptosis; INS-1E cytokine-induced death, ATP luminescence, 48 h; percent of positive-control rescue, neutral wells zero; AID 435005; hit rate 0.8% among 300,000; protection from apoptosis, % (test concentration not listed);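 active means Every replicate reaches about 75%, or at least half do and their mean reaches it too, limit read from the data; inconclusive means At least half of replicates reach the limit but their mean does not; inactive means Under half of replicates reach the limit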;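 further: 0% = cytokine-treated negative control wells and 100% = positive control rescue; higher means more ATP so stronger rescue from cytokine killing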
Calb FLC – C. albicans growth modulation with fluconazole. hit rate 0.57% among 300,000. C. albicans CaCi-2 (fluconazole-resistant clinical isolate) + fluconazole, Alamar Blue growth, 48 h. growth inhibition, % (test concentration not listed);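 active means growth inhibition above about 58% in most replicates, limit read from the data, passing the limit was not always enough; inconclusive means exactly half the replicates above a set limit; inactive means most replicates below a set limit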;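 further: all wells also contain fluconazole at 8 µg/ml as a sub-toxic cotreatment; 0% = median of DMSO wells and 100% = median of geldanamycin control wells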
Mdm2 MdmX conf – confirmation of human Mdm2/MdmX interaction inhibitors; shares compounds with Mdm2-MdmX inh; Mdm2-MdmX binding, luminescent assay; inhibition, % at 8 µM; hit rate 55% among 10,000; in the data active means inhibition above about 40%
FLuc counter – inhibits full-length luciferase, flagging false Mdm2/MdmX hits | SaOS-2 full-length luciferase counterscreen, luminescence | hit rate 77% among 6,200 | shares compounds with Mdm2-MdmX inh | inhibition, % at 8 µM;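 active means mean inhibition at 8 µM reaching about 37%, which flags the compound as non-specific, limit read from the data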;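 further: p53-null SaOS-2 cells with luciferase driven by a doxycycline-inducible promoter; compound on cells about two nights before reading with doxycycline added after day one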
The depositor's hits bear a star; ? = inconclusive; nt = not tested or not shown.

SMILES	SKKanGAS inh	CSC inhib	Mdm2-MdmX inh	MPTP block	Beta apoptosis	Calb FLC	Mdm2 MdmX conf	FLuc counter
COc1ccc(-c2noc(CN3CCC(Cc4ccccc4)CC3)n2)cc1	3.5	-4.6	-10.6	-2.6	-1.2	-11.6	nt	nt
Cn1c(SCC(=O)NCc2ccco2)nnc1C1CCCC1	-1.4	nt	33.1	-0.1	nt	-2.3	nt	nt
Cc1ccc(NC2=NC(c3ccc(F)cc3)n3c(nc(C)cc3=O)N2)cc1 (stereo unspecified)	5.1	-6.4	0.3	3.7	-1.8	3.4	nt	nt
Cc1ccc(C)c(NC(=O)Cn2nnc(C(=O)NCc3cccs3)c2N)c1	-0.5	18.9	65.0*	-0.9	0.0	-0.5	12.1	nt
CC(C)CN(C(=O)CSc1nnc2ccccn12)c1c(N)n(CC(C)C)c(=O)[nH]c1=O	-2.1	-2.1	14.7	1.0	-3.1	9.8	nt	nt
COc1ccc(CCn2c(SCC(=O)Nc3cc(C)on3)nc3ccccc3c2=O)cc1OC	17.1	-10.1	58.8*	2.5	-11.3	3.3	24.5	nt
O=C(CCCN1C(=O)/C(=C\c2ccco2)SC1=S)Nc1ccc2ccccc2c1	7.4	86.2*	60.3*	2.8	-7.8	-4.1	34.7	98.2*
CCCCCOC(=O)C1=C(C)NC(=O)NC1c1ccccc1OCC (stereo unspecified)	3.5	16.7	8.5	-1.3	0.2	7.4	nt	nt
CCC(C(=O)NC1CCCC1)n1c(C2CC2)nc2ccccc21 (stereo unspecified)	nt	nt	nt	-0.4	nt	nt	nt	nt
COc1cc([C@@H]2c3cc4c(cc3[C@@H](O)[C@H]3COC(=O)[C@H]23)OCO4)cc(OC)c1O[Si](C)(C)C(C)(C)C	39.7	127.2*	71.4*	2.7	0.6	6.2	36.7	80.8*
CCOCCCN(Cc1ccco1)C(=O)c1cc2c(=O)[nH]c3ccc(C)cc3c2s1	14.1	nt	56.4*	0.1	3.2	-2.1	33.9	nt
COC(=O)N/N=C/c1cc([N+](=O)[O-])cc(Br)c1O	-4.7	16.2	6.7	0.4	-4.9	0.4	nt	nt
NC(=O)NNc1cccc(Cl)n1	-2.1	-8.7	8.8	-0.1	-8.5	-8.7	nt	nt
COc1c(/C=N/Nc2nc(N3CCCCC3)nc(N3CCCCC3)n2)cccc1[N+](=O)[O-]	34.9	-9.9	15.0	3.2	29.1	1.3	nt	nt
O=C(Nc1ccccc1N1CCOCC1)c1cc(-c2ccco2)nc2ccccc12	10.5	27.7	70.3*	1.3	-1.4	-1.2	53.2*	68.5*
CCN(CC(=O)Nc1ccc(OC)cc1)CC(=O)N1CC(=O)Nc2ccccc21	nt	-11.2	9.7	-0.6	3.1	nt	nt	nt
C=CCN1C(=O)[C@@H]2Cc3c([nH]c4ccccc34)C(c3cc(OC)c(OC)c(OC)c3)N2C1=S (stereo partly specified)	25.3	28.4	50.7*	2.2	7.2	3.8	21.9	nt
C/C(=N\Nc1ncnc2sc(C)c(C)c12)c1ccccn1	-8.0	nt	98.7*	-0.4	98.3*	-12.9	61.0*	76.6*
COc1ccc(Cl)c2sc(NC(=O)C3=COCCO3)nc12	15.6	5.7	54.2*	-1.2	0.8	15.6	24.4	nt
COc1cc(/C=N/n2cnc3c(sc4nc(C)cc(C)c43)c2=O)ccc1O	1.8	10.1	33.4	nt	4.1	10.4	nt	nt
O=C(NCc1ccccc1)c1onc(CSc2ccccc2)c1C(=O)NCC1CC1	41.7	17.4	54.5*	1.6	73.5	-1.1	49.6*	81.4*
COc1cccc2sc(Nc3nnc(-c4ccc(F)cc4)o3)nc12	88.3*	107.2*	63.5*	0.6	25.6	117.2*	40.6*	67.0*
Cc1ccc(C(=O)NNC(=O)c2ccc(S(=O)(=O)N3CCCCC3)cc2)cc1	nt	-1.3	1.2	-0.5	-5.8	nt	nt	nt
COC(=O)N1C(=O)[C@](c2ccccc2)(C2CCCCC2)N1C(=O)OC	9.5	15.8	46.2	0.7	1.1	-6.6	nt	nt
CCOC(=O)C1=C(c2ccccc2)NC(=O)NC1c1ccc(O)c(Cl)c1 (stereo unspecified)	-2.5	7.8	93.5*	0.0	nt	-1.0	55.9*	30.5
SMILES	SKKanGAS inh	CSC inhib	Mdm2-MdmX inh	MPTP block	Beta apoptosis	Calb FLC	Mdm2 MdmX conf	FLuc counter
COc1ccccc1OCCN1CSC(=S)N(C)C1	16.2	?	51.7*	-2.1	-8.9	-50.7	37.4	82.0*
CCn1c(SCC(=O)Nc2cccc(NC(C)=O)c2)nc2c([nH]c3ccccc32)c1=O	17.7	-7.9	78.0*	1.2	nt	-3.7	30.6	nt
CCOC(=O)[C@H]1[C@H]2COc3ccc(C)cc3[C@@H]2N2C(=O)CN(Cc3ccco3)C(=O)[C@@]12C	nt	-24.0	6.4	-0.2	-9.1	nt	nt	nt
CC1=C/C(=N\OS(=O)(=O)c2ccccc2)C(C(C)C)=CC1=O	nt	62.0	nt	6.4	?	nt	nt	nt
c1ccc(CNc2ncnc3c2oc2ccccc23)nc1	-8.0	-19.8	-22.7	0.6	1.1	4.5	nt	nt
COc1ccc(S(=O)(=O)Nc2cccc(-c3ccc4nncn4n3)c2)cc1F	1.8	53.9	50.1*	1.9	-1.7	-21.7	66.0*	60.6*
COc1ccccc1-c1cc(C(=O)N/N=C/c2ccc(C)s2)c2ccccc2n1	14.6	-11.3	71.2*	2.3	8.1	4.2	5.0	nt
CC(NC(=O)Cc1cccs1)C(c1cccs1)N1CCOCC1 (stereo unspecified)	14.6	-6.1	-4.7	-0.5	-5.3	3.6	nt	nt
Cn1c(=O)n(C)c2cc(NC(=O)CCl)ccc21	-25.4	-5.9	69.4*	0.0	-20.8	23.8	67.0*	45.7*
O=C(Oc1ccc2ccccc2c1Br)N1CCCCCC1	28.1	-17.2	58.6*	3.8	8.7	3.5	41.8*	149.9*
COc1ccccc1C(=O)NCCC(=O)NCCC12CC3CC(CC(C3)C1)C2	-0.2	-3.4	8.3	0.0	-0.5	-34.8	nt	nt
Cc1cccc(C)c1NC(=O)C1(C)CSCC(=O)N1C1CCN(Cc2ccccc2)CC1 (stereo unspecified)	nt	nt	nt	1.1	nt	nt	nt	nt
CC(C)(C)c1ccc(C(=O)O/N=C(\N)c2ccccc2)cc1	-5.7	0.5	96.8*	-0.6	0.7	-3.5	87.6*	23.3
OCc1nc2ccccc2n1Cc1ccc(Cl)cc1	1.7	-6.7	14.7	1.2	0.5	-5.7	nt	nt
COc1ccc(-n2nc3c(N4CCC(C(=O)NCc5cccc(C)c5)CC4)nnc(C)c3c2C)cc1	0.9	-15.1	99.4*	-1.7	37.3	69.9	44.6*	47.8*
Cn1c(N)c(C(=O)COC(=O)c2cc(C(F)(F)F)nc3ccccc23)c(=O)n(Cc2ccccc2)c1=O	nt	0.8	50.1*	nt	0.3	nt	35.1	nt
CC(C)c1nnc(NC(=O)c2nc(S(=O)(=O)Cc3ccccc3F)ncc2Cl)s1	4.8	102.4*	96.8*	nt	-27.1	1.5	45.9*	5.2
O=C(ONC1=NCCCCC1)c1ccc(Cl)cc1	-6.6	6.6	69.8*	-0.2	0.6	-5.0	18.8	nt
